# Compounds with a hit are over-represented: about 1.2% of the library has one in this group of screens.
# GSH fluor: GSH bead compound fluorescence profile; fluorescence (KMESF) at 10 µM; GSH beads flow cytometry, compound fluorescence 488/530 nm; stronger effect = higher value; actives 0.25% (n = 190,000); in the data active means fluorescence above about 89;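 further: glutathione beads carrying GST-tagged Bcl family fusion proteins plus one bare bead set; values are compound well signal with DMSO vehicle wells as background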
# RGS8-Gao reg: regulators of human RGS8-Galphao interaction; response (percent of control binding), % at 10 µM; AID 1423; multiplexed bead flow cytometry, RGS8-Galphao binding; actives lie on both sides; P09471; actives 0.34% (n = 220,000); in the data active means response below about 60% or above about 140%; inactive means in between;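 further: Galphao activated as the GDP aluminium fluoride complex binding bead-coupled RGS8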
# Target sequence (P09471 whole entry, looked up): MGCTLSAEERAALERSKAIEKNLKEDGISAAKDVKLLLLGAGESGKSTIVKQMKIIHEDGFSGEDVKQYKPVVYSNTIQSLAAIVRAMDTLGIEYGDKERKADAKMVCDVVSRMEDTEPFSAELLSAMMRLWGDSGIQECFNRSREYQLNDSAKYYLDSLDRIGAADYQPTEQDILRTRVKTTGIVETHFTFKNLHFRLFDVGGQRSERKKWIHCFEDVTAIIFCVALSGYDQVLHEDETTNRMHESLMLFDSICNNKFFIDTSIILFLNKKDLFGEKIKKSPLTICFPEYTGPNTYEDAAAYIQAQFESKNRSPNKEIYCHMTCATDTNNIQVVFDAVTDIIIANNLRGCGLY
# RGS7-Gao: modulates binding of RGS7 to human Galphao; P09471; Multiplexed bead flow cytometry; actives lie on both sides; binding response (% of control), % at 10 µM; actives 0.35% (n = 220,000); AID 1439; in the data active means binding response below about 49% or above about 150%; inconclusive means no clear call, values can overlap the other calls; inactive means in between;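 further: fluorescent Galphao held in activated GDP-AlF4 state binding bead-coupled RGS7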
# RGS16-Gao: modulates binding between human RGS16 and Galphao | O15492+P09471 | bead-based flow cytometry RGS16-Galphao binding, fluorescence; actives lie on both sides | binding response (% of control), % at 10 µM | actives 0.38% (n = 220,000) | AID 1441;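 further: Galphao activated by GDP with aluminum fluoride before binding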
# RGS4-Gao reg: human RGS4-Galphao interaction regulation | P09471 | Multiplexed bead flow cytometry, RGS4-Galphao binding; actives lie on both sides | binding response (% of control), % at 10 µM | actives 0.33% (n = 220,000) | AID 1415; in the data active means binding response below about 49% or above about 150%; inactive means in between;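 further: fluorescent Galphao activated with aluminum fluoride binding bead-coupled RGS4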
# Avidin fluor: avidin bead compound fluorescence profile; Avidin beads, compound fluorescence 488/530 nm, flow cytometry; stronger effect = higher value; fluorescence (KMESF) at 10 µM; actives 0.38% (n = 220,000); AID 1775; in the data active means fluorescence above about 47
# RGS-Gao: modulates binding between human RGS4 and Galphao; multiplexed bead flow cytometry, RGS–Galpha-o binding; RGS4–Galpha-o binding response, % at 10 µM; shares compounds with RGS16-Gao; actives 99% (n = 1,600);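 further: fluorescently labeled Galpha-o bound to GDP with aluminium fluoride binding biotinylated RGS beads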
# Biotin-avidin: interferes with biotinylated probe binding to avidin beads; inhibition, % at 10 µM; 1,700 tested, under 10 active; shares compounds with RGS16-Gao; streptavidin beads, fluorescein-biotin binding, flow cytometry;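 active means inhibition above 50%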;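 further: median green fluorescence of gated singlet beads compared with DMSO control wells; 0% = DMSO wells and 100% = complete loss of bead fluorescence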
# RGS8-Gao single: confirmation of regulators of human RGS8-Galphao interaction | bead-based flow cytometry RGS8-Galphao binding, fluorescence; actives lie on both sides | shares compounds with RGS16-Gao | binding response (% of control), % at 10 µM | actives 3% (n = 1,700); in the data active means binding response below about 72% or above about 130%; inactive means in between;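 further: Galphao activated as GDP AlF4 complex before binding bead RGS8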
# RGS7-Gao single: confirmation of regulators of human RGS7-Galphao interaction | shares compounds with RGS16-Gao | bead-based flow cytometry RGS7-Galphao binding; actives lie on both sides | response (percent of control binding), % at 10 µM | actives 7.8% (n = 1,700) | AID 1837; in the data active means response below about 75% or above about 130%; inactive means in between;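 further: fluorescent Galphao activated with GDP and aluminum fluoride binding bead-coupled RGS7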
# RGS16-Gao conf: RGS16-Galphao interaction regulation, single point confirmation | shares compounds with RGS16-Gao | bead-based flow cytometry, RGS16-Galphao binding; actives lie on both sides | response (% of control binding), % at 10 µM | actives 4% (n = 1,700); in the data active means response below about 74% or above about 130%; inactive means in between;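 further: Galphao activated as the GDP aluminium fluoride complex binding bead-coupled RGS16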
# RGS4-Gao confirm: confirmation of regulators of human RGS4-Galphao interaction | shares compounds with RGS16-Gao | RGS4-Galphao binding, multiplexed bead flow cytometry; actives lie on both sides | actives 4% (n = 1,700) | binding response (% of control), % at 10 µM; in the data active means binding response below about 74% or above about 130%; inactive means in between
# RGS19-Gao conf: confirmation of regulators of human RGS19-Galphao interaction; shares compounds with RGS16-Gao; bead-based flow cytometry RGS19-Galphao binding; actives lie on both sides; response (percent of control binding), % at 10 µM; actives 5% (n = 1,700); in the data active means response below about 50% or above about 160%; inactive means in between;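 further: 100% = no compound control and 0% = blank background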
# Target sequence (P09471 whole entry, looked up): as above
# Target sequence (P49795 whole entry, looked up): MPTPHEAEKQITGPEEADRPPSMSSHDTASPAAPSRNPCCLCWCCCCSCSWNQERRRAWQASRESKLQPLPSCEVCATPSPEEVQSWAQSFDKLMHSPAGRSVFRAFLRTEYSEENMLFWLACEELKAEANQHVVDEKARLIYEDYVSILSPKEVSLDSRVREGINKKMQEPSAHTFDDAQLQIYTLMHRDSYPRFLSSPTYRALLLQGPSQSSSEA
# Numbers without * were called inactive; i = inactive; ? = inconclusive; / = no result shown; [ ] = remark or other dose. Unless noted, how the calls were made is not given here.
SMILES,GSH fluor,RGS8-Gao reg,RGS7-Gao,RGS16-Gao,RGS4-Gao reg,Avidin fluor,Biotin-avidin,RGS8-Gao single,RGS7-Gao single,RGS16-Gao conf,RGS4-Gao confirm,RGS19-Gao conf,others
COc1ccc(-n2c(SCC(N)=O)nnc2-c2cccnc2)cc1,26,/,103,/,106,/,1,102,101,100,101,96,
C/C=C/C=C\C(=O)Nc1cccc(C2=NOC3(C2)C[C@@H](C(N)=O)N(C(=O)c2cc([N+](=O)[O-])cc([N+](=O)[O-])c2)C3)c1 (some centres not stated),/,94,?,100,98,11,/,/,/,/,/,/,
COc1ccccc1/C=C/C(=O)NCC(=O)n1nc(C)cc1C,/,100,?,98,96,5,/,/,/,/,/,/,
NC(N)=NC(N)=Nc1ccc2ccccc2c1,12,95,99,100,101,6,/,/,/,/,/,/,
CCCc1cc(-c2nc(-c3ccc(Cl)cc3)cs2)ccn1,33,100,101,87,100,7,/,/,/,/,/,/,
Cc1ccc(-c2ccc(OCC(=O)N3CCOCC3)cc2)cc1,31,106,104,103,101,16,/,/,/,/,/,/,
O=[N+]([O-])c1ccc(/C=N/NC(=S)Nc2ccc(Cl)cc2Cl)s1,/,98,?,91,95,6,/,/,/,/,/,/,
CC(C)N1CCC(=NNC(=O)c2ccc(Br)o2)CC1,34,98,97,92,97,8,/,/,/,/,/,/,
O=C(CN1CCCCC1)Nc1ccccc1-c1ccccc1,48,159*[activator],125,i,144,4,-2,101,101,100,101,101,RGS-Gao=144*
Cc1cc(OC(=O)c2ccc(S(=O)(=O)N3CCCC3)cc2)c([N+](=O)[O-])c(=O)[nH]1,18,142*[activator],110,289,112,11,0,103,101,102,100,91,RGS-Gao=112*
CCOC(=O)C1CCN(S(=O)(=O)Cc2ccc(Cl)cc2)CC1,34,/,164*[activator],/,170*[activator],/,0,88,61*,78,77,61,
CCc1nnc(NC(=O)CC(=O)Nc2ccccc2C(=O)O)s1,45,/,/,/,/,/,0,98,98,100,99,88,
C=CCNc1nc(N)c(C(=C(C#N)C#N)c2ccc(Br)cc2)s1,7,84,98,50,95,9,/,/,/,/,/,/,
Cc1ccc(C(=O)Nc2ccc(S(=O)(=O)N3CCOCC3)cc2)cc1,22,94,365*[activator],104,151*[activator],227*,0,100,101,106,105,110,
O=C1CSC(=S)N1Cc1cccnc1,65,97,100,101,103,8,/,/,/,/,/,/,
Oc1c(Cl)cc(Cl)c2cccnc12,19,98,99,95,97,8,/,/,/,/,/,/,
O=C(CN1N=C(c2ccc(Cl)cc2)CCC1=O)NCCN1CCc2ccccc2C1,12,13*,4.0*,-2.4*,14*,-5,-1,110,106,116,107,135,
O=C(O)CCCN1C(=O)/C(=C/c2ccncc2)SC1=S,/,104,?,137,151*[activator],40,-1,99,98,99,99,101,
CC(=O)N/C(N)=N/c1nc2cc([N+](=O)[O-])ccc2o1,/,76,?,98,97,5,-1,93,89,93,95,100,
COC(=O)c1ccccc1NS(=O)(=O)c1ccc(F)cc1,29,100,101,104,99,22,/,/,/,/,/,/,
Cc1cccc(CN(C)CCc2ccccn2)c1,15,102,105,100,99,33,/,/,/,/,/,/,
CCOc1ncccc1C(=O)OCc1cccc([N+](=O)[O-])c1,10,102,98,95,98,12,/,/,/,/,/,/,
CCc1nnc(NC(=O)C(CC)CC)s1,/,100,?,94,95,7,/,/,/,/,/,/,
O=C(Oc1cccc2cccnc12)c1ccco1,34,94,96,94,97,7,/,/,/,/,/,/,
CCOC(=O)C1=C(Cc2ccc(OC)cc2)C(=O)c2ccccc2C1=O,63,74,74,57,73,1,/,/,/,/,/,/,
SMILES,GSH fluor,RGS8-Gao reg,RGS7-Gao,RGS16-Gao,RGS4-Gao reg,Avidin fluor,Biotin-avidin,RGS8-Gao single,RGS7-Gao single,RGS16-Gao conf,RGS4-Gao confirm,RGS19-Gao conf,others
COc1cc(CCC(=O)O)on1,/,20*,?,-8.1*,-10*,-1,-1,98,81,94,90,80,
O=C(N/N=C\c1c(O)ccc2ccccc12)c1ccc(Cn2cccn2)o1,9,43*,58,12*,57,1,-1,94,88,90,93,128,RGS-Gao=57*
O=c1/c(=C\c2cccc(O)c2)sc2nc(-c3ccccc3)c(-c3ccccc3)n12,/,103,?,102,102,7,/,/,/,/,/,/,
CNC(=O)c1ccsc1NC(=O)c1coc2ccccc2c1=O,18,12*,-6.6*,1.6*,9.9*,-1,0,100,89,99,93,78,
CCOC(=O)C1CCN(C(=O)CSc2ccc(Cl)cc2)CC1,15,49*,55,8.3*,49*,2,0,106,103,105,105,100,
CCOC(=O)C1CCCN(Cc2nc(C3CC3)no2)C1 (configuration not stated),/,101,?,105,110,6,/,/,/,/,/,/,
COc1ccc(Cl)cc1S(=O)(=O)N1CCCC1,44,/,/,/,/,/,0,102,103,106,103,110,
O=C(COC(=O)c1ccc(Cl)cc1O)NCCN1C(=O)CSC1=O,/,101,?,102,107,/,/,/,/,/,/,/,

# High-throughput results from PubChem BioAssay.
